Data reported in article PMC7862700, “An all-to-all approach to the identification of sequence-specific readers for epigenetic DNA modifications on cytosine”.

Key:
Experiment in all cases: DAPPL (digital affinity profiling via proximity ligation, sequencing); 10 mM Tris-HCl pH 7.5, 50 mM NaCl, 1 mM DTT, 4% glycerol, room temperature, 30 min; GST-TFs on glutathione beads, 16-mer random dsDNA library, 0.1% formaldehyde crosslink after washing; high values mean tight binding
[1] = molecular target: T1, FLI1 (Homo sapiens, UniProt Q01543 1-452); details: protein: recombinant; tags: N-terminal GST; dsDNA, one strand shown
T1 sequence: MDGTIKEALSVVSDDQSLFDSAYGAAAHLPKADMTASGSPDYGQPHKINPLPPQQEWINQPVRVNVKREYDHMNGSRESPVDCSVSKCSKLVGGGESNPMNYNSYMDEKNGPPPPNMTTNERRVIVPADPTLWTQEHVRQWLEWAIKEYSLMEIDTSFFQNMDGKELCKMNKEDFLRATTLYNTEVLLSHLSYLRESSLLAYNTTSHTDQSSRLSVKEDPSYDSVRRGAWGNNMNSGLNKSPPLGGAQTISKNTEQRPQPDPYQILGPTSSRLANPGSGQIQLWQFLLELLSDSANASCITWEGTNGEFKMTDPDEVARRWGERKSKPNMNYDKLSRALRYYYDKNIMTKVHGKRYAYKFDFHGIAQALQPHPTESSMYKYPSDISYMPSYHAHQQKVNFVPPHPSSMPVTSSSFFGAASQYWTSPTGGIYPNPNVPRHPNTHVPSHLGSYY
How it was run: (§1)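 GST fusions of human transcription factors were expressed in yeast and captured with glutathione beads. Once given DNA barcodes and pooled alongside a tag-only sample, they were incubated for 30 min at room temperature with 200 nmole of a random double-stranded 16-mer DNA library in Tris/NaCl/DTT/glycerol buffer, then washed, crosslinked (0.1% formaldehyde), proximity-ligated, PCR-amplified and sequenced on an Illumina NextSeq500. The binding signal of each hexamer is its read frequency for a factor divided by its frequency for the tag-only sample.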

[2] = molecular target: T2, ELK1 (Homo sapiens, UniProt P19419 1-428); details: protein: recombinant; tags: N-terminal GST; dsDNA, one strand shown
T2 sequence: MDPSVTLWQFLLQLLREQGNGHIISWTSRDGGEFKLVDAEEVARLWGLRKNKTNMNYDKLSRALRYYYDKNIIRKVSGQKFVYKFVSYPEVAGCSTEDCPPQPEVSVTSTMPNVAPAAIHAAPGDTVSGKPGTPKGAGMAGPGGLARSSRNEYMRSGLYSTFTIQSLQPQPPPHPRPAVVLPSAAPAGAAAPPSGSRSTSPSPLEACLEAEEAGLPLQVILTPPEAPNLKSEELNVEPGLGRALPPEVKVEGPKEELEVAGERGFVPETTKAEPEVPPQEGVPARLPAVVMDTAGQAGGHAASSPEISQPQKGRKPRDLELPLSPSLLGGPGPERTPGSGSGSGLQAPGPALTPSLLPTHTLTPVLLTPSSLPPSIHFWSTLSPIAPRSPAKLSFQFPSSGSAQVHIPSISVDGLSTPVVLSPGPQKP
How it was run: as §1

[3] = molecular target: T3, GABPA (Homo sapiens, UniProt Q06546 1-454); details: protein: recombinant; tags: N-terminal GST; dsDNA, one strand shown
T3 sequence: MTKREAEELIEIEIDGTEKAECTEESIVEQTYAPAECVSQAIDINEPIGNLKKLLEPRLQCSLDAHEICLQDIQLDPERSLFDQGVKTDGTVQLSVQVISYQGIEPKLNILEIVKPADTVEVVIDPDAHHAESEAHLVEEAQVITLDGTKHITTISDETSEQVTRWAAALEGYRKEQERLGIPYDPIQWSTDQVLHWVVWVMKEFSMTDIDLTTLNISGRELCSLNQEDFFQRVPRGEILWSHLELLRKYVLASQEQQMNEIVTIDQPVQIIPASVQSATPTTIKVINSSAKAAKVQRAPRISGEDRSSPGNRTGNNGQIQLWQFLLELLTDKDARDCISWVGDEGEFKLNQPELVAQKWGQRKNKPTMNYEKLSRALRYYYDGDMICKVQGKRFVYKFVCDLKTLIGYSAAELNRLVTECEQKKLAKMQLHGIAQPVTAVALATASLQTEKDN
How it was run: as §1

[4] = molecular target: T4, ERG (Homo sapiens, UniProt P11308 1-479); details: protein: recombinant; tags: N-terminal GST; dsDNA, one strand shown
T4 sequence: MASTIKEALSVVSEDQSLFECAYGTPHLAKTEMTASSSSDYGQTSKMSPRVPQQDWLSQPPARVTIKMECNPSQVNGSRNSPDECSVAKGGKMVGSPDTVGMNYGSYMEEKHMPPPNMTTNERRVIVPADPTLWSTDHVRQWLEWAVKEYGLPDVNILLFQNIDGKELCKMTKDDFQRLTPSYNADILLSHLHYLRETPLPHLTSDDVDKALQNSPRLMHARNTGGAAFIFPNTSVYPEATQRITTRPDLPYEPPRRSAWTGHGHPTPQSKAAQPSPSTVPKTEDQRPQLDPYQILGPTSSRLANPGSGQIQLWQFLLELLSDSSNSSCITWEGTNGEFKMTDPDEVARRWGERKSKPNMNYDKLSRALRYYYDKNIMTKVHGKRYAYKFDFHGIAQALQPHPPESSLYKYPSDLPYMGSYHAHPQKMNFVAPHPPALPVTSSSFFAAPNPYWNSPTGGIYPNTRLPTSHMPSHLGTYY
How it was run: as §1

[5] = molecular target: ELF1 (Homo sapiens, UniProt P32519 1-619); details: protein: recombinant; tags: N-terminal GST; dsDNA, one strand shown
Chain of ELF1 (P32519 whole entry): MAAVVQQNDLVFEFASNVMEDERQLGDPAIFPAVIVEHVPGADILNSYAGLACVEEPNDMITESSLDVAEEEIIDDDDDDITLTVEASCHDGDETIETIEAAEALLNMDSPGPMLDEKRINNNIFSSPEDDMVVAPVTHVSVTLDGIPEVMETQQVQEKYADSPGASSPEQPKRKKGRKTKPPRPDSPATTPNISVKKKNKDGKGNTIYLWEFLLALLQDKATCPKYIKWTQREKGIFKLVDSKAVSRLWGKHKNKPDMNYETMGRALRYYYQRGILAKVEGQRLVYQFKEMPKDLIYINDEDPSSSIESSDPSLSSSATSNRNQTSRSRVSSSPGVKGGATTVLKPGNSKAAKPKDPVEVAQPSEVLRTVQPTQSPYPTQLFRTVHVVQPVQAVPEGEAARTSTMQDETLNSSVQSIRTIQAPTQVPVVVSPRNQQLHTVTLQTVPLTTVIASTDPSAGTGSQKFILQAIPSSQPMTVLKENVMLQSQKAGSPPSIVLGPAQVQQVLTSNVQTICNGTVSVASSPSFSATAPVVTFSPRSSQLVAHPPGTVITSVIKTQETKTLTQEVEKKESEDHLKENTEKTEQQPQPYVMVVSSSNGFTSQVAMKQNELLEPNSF
How it was run: as §1

[6] = molecular target: T5, EHF (Homo sapiens, UniProt Q9NZC4 1-300); details: protein: recombinant; tags: N-terminal GST; dsDNA, one strand shown
T5 sequence: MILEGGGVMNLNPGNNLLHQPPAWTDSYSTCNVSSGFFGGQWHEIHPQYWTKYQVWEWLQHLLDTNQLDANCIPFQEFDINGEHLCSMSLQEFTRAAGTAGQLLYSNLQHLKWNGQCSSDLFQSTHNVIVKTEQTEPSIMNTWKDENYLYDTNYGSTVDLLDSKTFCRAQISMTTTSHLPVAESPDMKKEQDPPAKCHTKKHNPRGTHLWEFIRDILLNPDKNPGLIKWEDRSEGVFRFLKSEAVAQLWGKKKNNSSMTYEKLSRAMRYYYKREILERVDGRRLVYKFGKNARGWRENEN
How it was run: as §1

[7] = molecular target: SPI1 (Homo sapiens, UniProt P17947 1-270); details: protein: recombinant; tags: N-terminal GST; dsDNA, one strand shown
How it was run: as §1

[8] = molecular target: SPIB (Homo sapiens, UniProt Q01892 1-262); details: protein: recombinant; tags: N-terminal GST; dsDNA, one strand shown
Chain of SPIB (Q01892 whole entry): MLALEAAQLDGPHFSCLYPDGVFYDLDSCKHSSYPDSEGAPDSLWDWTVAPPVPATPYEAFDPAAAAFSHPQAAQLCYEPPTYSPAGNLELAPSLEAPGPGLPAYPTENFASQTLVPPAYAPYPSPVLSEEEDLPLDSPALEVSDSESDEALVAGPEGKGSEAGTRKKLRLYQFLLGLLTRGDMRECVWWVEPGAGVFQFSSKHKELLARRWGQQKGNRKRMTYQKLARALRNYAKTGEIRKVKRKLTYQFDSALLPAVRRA
How it was run: as §1

[9] = molecular target: T6, ELK3 (Homo sapiens, UniProt P41970 1-407); details: protein: recombinant; tags: N-terminal GST; dsDNA, one strand shown
T6 sequence: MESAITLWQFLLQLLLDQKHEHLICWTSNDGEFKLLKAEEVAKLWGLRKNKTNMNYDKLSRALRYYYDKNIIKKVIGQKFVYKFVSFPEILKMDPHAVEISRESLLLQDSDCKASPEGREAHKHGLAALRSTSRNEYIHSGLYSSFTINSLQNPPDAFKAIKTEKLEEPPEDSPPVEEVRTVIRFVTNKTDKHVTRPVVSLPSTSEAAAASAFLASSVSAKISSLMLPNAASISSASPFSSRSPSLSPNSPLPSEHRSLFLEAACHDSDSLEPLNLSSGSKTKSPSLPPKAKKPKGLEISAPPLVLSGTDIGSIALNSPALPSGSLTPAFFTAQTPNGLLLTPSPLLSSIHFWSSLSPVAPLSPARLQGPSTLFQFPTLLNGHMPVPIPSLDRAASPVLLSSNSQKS
How it was run: as §1

[10] = molecular target: T7, FEV (Homo sapiens, UniProt Q99581 1-238); details: protein: recombinant; tags: N-terminal GST; dsDNA, one strand shown
T7 sequence: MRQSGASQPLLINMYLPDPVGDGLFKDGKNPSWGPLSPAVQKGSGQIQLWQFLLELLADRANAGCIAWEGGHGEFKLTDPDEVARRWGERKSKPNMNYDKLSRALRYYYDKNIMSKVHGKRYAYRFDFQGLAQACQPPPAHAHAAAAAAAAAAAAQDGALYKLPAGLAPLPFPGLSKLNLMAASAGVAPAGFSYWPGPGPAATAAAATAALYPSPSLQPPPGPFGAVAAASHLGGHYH
How it was run: as §1

[11] = molecular target: ETV5 (Homo sapiens, UniProt P41161 1-510); details: protein: recombinant; tags: N-terminal GST; dsDNA, one strand shown
Chain of ETV5 (P41161 whole entry): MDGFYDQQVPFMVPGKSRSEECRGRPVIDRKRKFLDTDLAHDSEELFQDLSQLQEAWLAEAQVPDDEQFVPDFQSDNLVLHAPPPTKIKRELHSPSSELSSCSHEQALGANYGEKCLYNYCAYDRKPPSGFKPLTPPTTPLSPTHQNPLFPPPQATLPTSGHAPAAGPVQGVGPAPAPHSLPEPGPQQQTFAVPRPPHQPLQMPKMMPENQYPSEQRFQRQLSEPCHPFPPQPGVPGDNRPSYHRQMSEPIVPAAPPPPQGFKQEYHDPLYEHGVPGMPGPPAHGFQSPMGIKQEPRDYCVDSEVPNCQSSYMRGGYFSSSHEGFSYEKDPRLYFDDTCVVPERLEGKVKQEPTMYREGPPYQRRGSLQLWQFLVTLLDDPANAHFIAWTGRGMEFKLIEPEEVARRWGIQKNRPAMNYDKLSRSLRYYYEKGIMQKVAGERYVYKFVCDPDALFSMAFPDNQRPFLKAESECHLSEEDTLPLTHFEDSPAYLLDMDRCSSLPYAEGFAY
How it was run: as §1

[12] = molecular target: HSF1 (Homo sapiens, UniProt Q00613 1-529); details: protein: recombinant; tags: N-terminal GST; chain copies: 3; dsDNA, one strand shown
Chain of HSF1 (Q00613 whole entry): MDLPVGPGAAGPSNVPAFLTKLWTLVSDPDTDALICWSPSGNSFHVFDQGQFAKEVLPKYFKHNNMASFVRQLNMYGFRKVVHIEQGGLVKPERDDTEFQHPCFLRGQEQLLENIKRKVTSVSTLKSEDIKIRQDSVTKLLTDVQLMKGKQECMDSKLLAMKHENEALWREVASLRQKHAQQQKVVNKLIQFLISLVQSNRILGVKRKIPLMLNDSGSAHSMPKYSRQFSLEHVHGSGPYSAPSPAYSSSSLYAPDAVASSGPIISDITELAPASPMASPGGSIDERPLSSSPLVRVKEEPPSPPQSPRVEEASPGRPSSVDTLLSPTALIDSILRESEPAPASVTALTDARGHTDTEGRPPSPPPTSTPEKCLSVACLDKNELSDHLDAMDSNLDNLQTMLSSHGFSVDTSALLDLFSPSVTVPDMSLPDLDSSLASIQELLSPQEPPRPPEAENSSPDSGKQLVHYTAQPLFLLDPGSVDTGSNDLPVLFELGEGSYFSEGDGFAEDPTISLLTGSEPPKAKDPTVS
How it was run: as §1

[13] = molecular target: T8, SPIC (Homo sapiens, UniProt Q8N5J4 1-248); details: protein: recombinant; tags: N-terminal GST; dsDNA, one strand shown
T8 sequence: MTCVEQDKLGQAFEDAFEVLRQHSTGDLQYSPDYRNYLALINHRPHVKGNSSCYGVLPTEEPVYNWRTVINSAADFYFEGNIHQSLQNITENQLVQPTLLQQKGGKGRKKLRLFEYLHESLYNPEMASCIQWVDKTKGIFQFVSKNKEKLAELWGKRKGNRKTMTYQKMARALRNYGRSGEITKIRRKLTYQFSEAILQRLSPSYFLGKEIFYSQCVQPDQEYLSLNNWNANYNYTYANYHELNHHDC
How it was run: as §1

[14] = molecular target: ELF4 (Homo sapiens, UniProt Q99607 1-663); details: protein: recombinant; tags: N-terminal GST; dsDNA, one strand shown
Chain of ELF4 (Q99607 whole entry): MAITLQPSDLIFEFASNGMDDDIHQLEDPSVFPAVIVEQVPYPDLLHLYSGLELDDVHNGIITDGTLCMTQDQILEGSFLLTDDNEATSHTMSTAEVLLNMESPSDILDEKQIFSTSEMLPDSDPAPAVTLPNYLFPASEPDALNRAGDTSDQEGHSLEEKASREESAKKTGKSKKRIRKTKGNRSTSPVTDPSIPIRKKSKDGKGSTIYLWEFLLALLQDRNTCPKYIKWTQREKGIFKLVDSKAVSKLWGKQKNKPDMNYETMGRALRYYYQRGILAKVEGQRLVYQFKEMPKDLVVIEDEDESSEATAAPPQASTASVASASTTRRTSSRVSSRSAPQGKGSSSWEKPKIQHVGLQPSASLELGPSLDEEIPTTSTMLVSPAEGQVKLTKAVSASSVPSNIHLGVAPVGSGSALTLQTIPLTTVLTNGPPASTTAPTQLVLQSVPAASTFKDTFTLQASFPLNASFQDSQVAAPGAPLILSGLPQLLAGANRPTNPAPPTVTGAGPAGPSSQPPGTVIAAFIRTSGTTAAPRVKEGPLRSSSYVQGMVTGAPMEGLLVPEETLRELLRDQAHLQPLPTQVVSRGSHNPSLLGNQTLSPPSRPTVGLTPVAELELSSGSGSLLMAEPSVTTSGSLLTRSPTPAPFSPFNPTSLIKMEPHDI
How it was run: as §1

[15] = molecular target: T9, ELK4 (Homo sapiens, UniProt P28324-2 1-405); details: protein: recombinant; tags: N-terminal GST; dsDNA, one strand shown
T9 sequence: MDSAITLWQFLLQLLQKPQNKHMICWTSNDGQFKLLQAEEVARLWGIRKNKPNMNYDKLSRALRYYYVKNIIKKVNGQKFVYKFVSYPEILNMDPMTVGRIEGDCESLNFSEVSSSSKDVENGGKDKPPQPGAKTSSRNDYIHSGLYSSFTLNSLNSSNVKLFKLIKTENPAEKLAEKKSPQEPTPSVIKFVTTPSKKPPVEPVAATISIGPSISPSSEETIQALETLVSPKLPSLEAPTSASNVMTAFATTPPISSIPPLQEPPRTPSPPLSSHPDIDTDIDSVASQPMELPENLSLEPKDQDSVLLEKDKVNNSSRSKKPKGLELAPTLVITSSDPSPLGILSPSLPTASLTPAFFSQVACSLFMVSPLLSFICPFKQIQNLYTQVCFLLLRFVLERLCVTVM
How it was run: as §1

[16] = molecular target: T10, ETV2 (Homo sapiens, UniProt O00321 1-342); details: protein: recombinant; tags: N-terminal GST; dsDNA, one strand shown
T10 sequence: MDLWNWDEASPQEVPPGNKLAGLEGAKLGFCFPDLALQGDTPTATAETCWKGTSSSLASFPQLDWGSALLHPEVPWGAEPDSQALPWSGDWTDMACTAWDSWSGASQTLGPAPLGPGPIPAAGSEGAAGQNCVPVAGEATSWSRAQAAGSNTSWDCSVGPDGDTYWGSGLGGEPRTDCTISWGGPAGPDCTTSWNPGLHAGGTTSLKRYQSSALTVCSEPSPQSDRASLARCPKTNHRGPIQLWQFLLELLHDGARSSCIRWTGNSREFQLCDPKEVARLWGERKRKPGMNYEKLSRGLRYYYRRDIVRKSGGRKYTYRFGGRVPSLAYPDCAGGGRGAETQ
How it was run: as §1

[17] = molecular target: T11, ELF3 (Homo sapiens, UniProt P78545 1-371); details: protein: recombinant; tags: N-terminal GST; dsDNA, one strand shown
T11 sequence: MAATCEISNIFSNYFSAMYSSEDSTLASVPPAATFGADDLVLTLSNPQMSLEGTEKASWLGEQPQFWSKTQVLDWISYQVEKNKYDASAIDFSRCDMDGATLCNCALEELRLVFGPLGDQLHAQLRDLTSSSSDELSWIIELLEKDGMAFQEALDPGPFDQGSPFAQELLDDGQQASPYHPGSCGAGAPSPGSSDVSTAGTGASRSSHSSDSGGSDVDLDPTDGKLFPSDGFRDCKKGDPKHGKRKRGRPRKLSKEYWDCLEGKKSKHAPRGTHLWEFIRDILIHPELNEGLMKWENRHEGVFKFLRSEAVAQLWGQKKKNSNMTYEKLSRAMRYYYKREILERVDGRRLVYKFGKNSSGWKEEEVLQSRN
How it was run: as §1

[18] = molecular target: CRX (Homo sapiens, UniProt O43186 1-299); details: protein: recombinant; tags: N-terminal GST; dsDNA, one strand shown
Chain of CRX (O43186 whole entry): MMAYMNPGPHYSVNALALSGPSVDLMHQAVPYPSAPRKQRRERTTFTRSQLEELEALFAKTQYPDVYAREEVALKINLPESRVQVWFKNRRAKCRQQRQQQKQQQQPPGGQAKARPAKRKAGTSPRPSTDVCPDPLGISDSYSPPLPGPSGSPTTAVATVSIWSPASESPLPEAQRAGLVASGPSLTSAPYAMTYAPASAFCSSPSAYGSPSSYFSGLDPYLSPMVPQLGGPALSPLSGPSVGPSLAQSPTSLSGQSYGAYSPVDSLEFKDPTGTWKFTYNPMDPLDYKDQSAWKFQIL
How it was run: as §1

[19] = molecular target: ETV1 (Homo sapiens, UniProt P50549 1-477); details: protein: recombinant; tags: N-terminal GST; dsDNA, one strand shown
Chain of ETV1 (P50549 whole entry): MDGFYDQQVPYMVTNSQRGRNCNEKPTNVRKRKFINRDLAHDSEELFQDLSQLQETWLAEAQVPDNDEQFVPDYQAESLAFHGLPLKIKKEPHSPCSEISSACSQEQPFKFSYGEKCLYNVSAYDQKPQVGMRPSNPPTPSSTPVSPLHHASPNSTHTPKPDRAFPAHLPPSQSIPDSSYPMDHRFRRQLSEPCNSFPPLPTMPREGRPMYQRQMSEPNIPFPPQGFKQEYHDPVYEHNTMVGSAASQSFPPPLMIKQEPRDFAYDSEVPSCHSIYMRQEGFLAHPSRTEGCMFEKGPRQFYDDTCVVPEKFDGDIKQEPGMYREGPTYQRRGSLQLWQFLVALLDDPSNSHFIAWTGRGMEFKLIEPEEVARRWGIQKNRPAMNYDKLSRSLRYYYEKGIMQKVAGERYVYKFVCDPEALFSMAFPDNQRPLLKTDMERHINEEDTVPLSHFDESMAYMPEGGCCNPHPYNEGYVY
How it was run: as §1

Question: Which results are given for GCTCAG?
Answer: binding signal [1]: 1.16 fold enrichment (6-mer frequency, TF over GST control); binding signal [2]: 1.17 fold enrichment (6-mer frequency, TF over GST control); binding signal [3]: 1.24 fold enrichment (6-mer frequency, TF over GST control); binding signal [4]: 1.18 fold enrichment (6-mer frequency, TF over GST control); binding signal [5]: 1.21 fold enrichment (6-mer frequency, TF over GST control); binding signal [6]: 1.11 fold enrichment (6-mer frequency, TF over GST control); binding signal [7]: 1.07 fold enrichment (6-mer frequency, TF over GST control); binding signal [8]: 1.12 fold enrichment (6-mer frequency, TF over GST control); binding signal [9]: 1.11 fold enrichment (6-mer frequency, TF over GST control); binding signal [10]: 1.11 fold enrichment (6-mer frequency, TF over GST control); binding signal [11]: 1.17 fold enrichment (6-mer frequency, TF over GST control); binding signal [12]: 1.13 fold enrichment (6-mer frequency, TF over GST control); binding signal [13]: 1.23 fold enrichment (6-mer frequency, TF over GST control); binding signal [14]: 1.19 fold enrichment (6-mer frequency, TF over GST control); binding signal [15]: 1.22 fold enrichment (6-mer frequency, TF over GST control); binding signal [16]: 1.18 fold enrichment (6-mer frequency, TF over GST control); binding signal [17]: 1.03 fold enrichment (6-mer frequency, TF over GST control); binding signal [18]: 1.41 fold enrichment (6-mer frequency, TF over GST control); binding signal [19]: 1.13 fold enrichment (6-mer frequency, TF over GST control)
